# Values joined by “and” are separate entries in the source; they are usually repeats but may differ in a detail not shown here. Equal values may be shown once. Results filed as inconclusive are left out. A structure can be active in one record and inactive in another. Active and inactive are the calls of the source. How the source made its calls, unless noted: active means hit-call score of the fitted dose curve at least 0.9, where 1 is the maximum; inactive means score below 0.9.
# What was measured:
# [1] = read-out: Collagen I, COL1A1 (gene 1277); assay: BSK_MyoF_CollagenI: BioMAP Diversity Plus: MyoF Assay for Collagen I Biomarker Activity (AID 2284238); settings: primary human lung fibroblasts
# Procedure, shortened: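 Lung fibroblasts (human primary) dosed, 24 h; Collagen I by ELISA; positive-direction fit vs DMSO control. Parallel SRB total-protein staining (0.1% SRB, 10% TCA fixation, 560 nm) flags overt cytotoxicity.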
# [2] = read-out: Collagen III, COL3A1 (gene 1281); assay: BSK_MyoF_CollagenIII: BioMAP Diversity Plus: MyoF Assay for Collagen III Biomarker Activity (AID 2284239); settings: primary human lung fibroblasts
# Procedure, shortened: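 ELISA read-out of collagen III from human lung fibroblasts after 24 h of chemical treatment. The DMSO control served as negative control and baseline, with values fitted in the positive direction.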
# [3] = read-out: Interleukin 17F (IL17F), IL17F (gene 112744); assay: BSK_BT_xIL17F: BioMAP Diversity Plus: BT Assay for Interleukin 17F (IL17F) Biomarker Activity (AID 2284243); settings: primary human B cells with PBMC
# Procedure, shortened: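 Compound was added to co-cultures of human B cells and PBMC. After 24 hours, IL-17F released into the medium was measured with LumineX xMAP technology. Responses were then fitted upward relative to DMSO.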
# [4] = read-out: Actin alpha 1 (ACTA1), ACTA1 (gene 58); assay: BSK_MyoF_ACTA1: BioMAP Diversity Plus: MyoF Assay for Actin alpha 1 (ACTA1) Biomarker Activity (AID 2284244); settings: primary human lung fibroblasts
# Procedure, shortened: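 MyoF fibroblast system (human lung); a-SMA quantified via ELISA at 24 h; DMSO-normalised, gain-of-signal endpoint.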
# [5] = read-out: Interleukin 2 (IL2), IL2 (gene 3558); assay: BSK_BT_xIL2: BioMAP Diversity Plus: BT Assay for Interleukin 2 (IL2) Biomarker Activity (AID 2284245); settings: primary human B cells with PBMC
# Procedure, shortened: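 Co-cultures of primary human B cells and PBMC are treated with chemical and sampled at 24 h. IL-2 secretion is quantified by Luminex xMAP, with DMSO-treated wells as baseline.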
# [6] = read-out: Basic fibroblast growth factor (bFGF), FGF2 (gene 2247); assay: BSK_MyoF_bFGF: BioMAP Diversity Plus: MyoF Assay for Basic fibroblast growth factor (bFGF) Biomarker Activity (AID 2284246); settings: primary human lung fibroblasts
# Procedure, shortened: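 Fibroblasts from human lung, 24 h dosing. bFGF by ELISA; gain of signal over DMSO.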
# [7] = read-out: Collagen IV, COL4A1 (gene 1282); assay: BSK_MyoF_CollagenIV: BioMAP Diversity Plus: MyoF Assay for Collagen IV Biomarker Activity (AID 2284247); settings: primary human lung fibroblasts
# Procedure, shortened: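 Lung fibroblasts (human primary) treated with chemicals were assayed after 24 h for Collagen IV using an ELISA, with DMSO serving as negative control and baseline for a positive-direction fit.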
# [8] = read-out: Monokine induced gamma interferon (MIG), CXCL9 (gene 4283); assay: BSK_KF3CT_MIG: BioMAP Diversity Plus: KF3CT Assay for Monokine induced gamma interferon (MIG) Biomarker Activity (AID 2284248); settings: primary human keratinocytes with fibroblasts
# Procedure, shortened: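 KF3CT system: keratinocyte/fibroblast co-culture, 24 h post-dose, MIG by ELISA; activity vs DMSO, positive fitting direction.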
# [9] = read-out: Vascular cell adhesion molecule 1 (VCAM1), VCAM1 (gene 7412); assay: BSK_BF4T_VCAM1: BioMAP Diversity Plus: BF4T Assay for Vascular cell adhesion molecule 1 (VCAM1) Biomarker Activity (AID 2284249); settings: primary human bronchial epithelial cells with fibroblasts
# Procedure, shortened: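 Cell-surface VCAM-1 quantified by ELISA after 24 h chemical exposure of human bronchial epithelial/dermal fibroblast co-cultures, with SRB staining in parallel wells for cytotoxicity; DMSO baseline, positive-direction fitting.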
# [10] = read-out: Collagen I, COL1A1 (gene 1277); assay: BSK_hDFCGF_CollagenI: BioMAP Diversity Plus: hDFCGF Assay for Collagen I Biomarker Activity (AID 2284250); settings: primary human foreskin fibroblasts
# Procedure, shortened: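 Readout: Collagen I by ELISA after 24 h compound treatment of primary human foreskin fibroblasts. Endpoint analysed for increases relative to DMSO; total protein by SRB in parallel wells flagged cytotoxicity.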
# [11] = read-out: Interferon-inducible T-cell alpha chemoattractant (ITAC), CXCL11 (gene 6373); assay: BSK_hDFCGF_ITAC: BioMAP Diversity Plus: hDFCGF Assay for Interferon-inducible T-cell alpha chemoattractant (ITAC) Biomarker Activity (AID 2284251); settings: primary human foreskin fibroblasts
# Procedure, shortened: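 Measured by ELISA, the chemokine level serves as the endpoint in human skin fibroblast primary cultures 24 h after compound addition. Increases relative to DMSO-treated wells define activity.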
# [12] = read-out: Plasminogen activator inhibitor-1 (PAI1), SERPINE1 (gene 5054); assay: BSK_KF3CT_PAI1: BioMAP Diversity Plus: KF3CT Assay for Plasminogen activator inhibitor-1 (PAI1) Biomarker Activity (AID 2284252); settings: primary human keratinocytes with fibroblasts
# Procedure, shortened: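 In this co-culture of primary human keratinocytes and foreskin fibroblasts, PAI-1 was measured by ELISA at 24 h and fitted upward from DMSO.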
# [13] = read-out: Monocyte Chemoattractant Protein-1 (MCP1), CCL2 (gene 6347); assay: BSK_IMphg_MCP1: BioMAP Diversity Plus: IMphg Assay for Monocyte Chemoattractant Protein-1 (MCP1) Biomarker Activity (AID 2284253); settings: primary human endothelial cells with macrophages
# Procedure, shortened: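 ELISA readout of MCP-1 at 24 hours in IMphg co-cultures of venular endothelial cells and macrophages, normalised to DMSO; parallel cultures stained with sulforhodamine B for overt cytotoxicity.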
# [14] = read-out: Interleukin-8 (IL8), CXCL8 (gene 3576); assay: BSK_KF3CT_IL8: BioMAP Diversity Plus: KF3CT Assay for Interleukin-8 (IL8) Biomarker Activity (AID 2284254); settings: primary human keratinocytes with fibroblasts
# Procedure, shortened: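 Chemicals were added to co-cultured human keratinocytes and foreskin fibroblasts, incubated 24 h, then IL-8 was quantified by ELISA. Cytotoxicity was tracked by sulforhodamine B total-protein staining in parallel cultures.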
# [15] = read-out: Macrophage Inflammatory Protein-1 Alpha (MIP1a), CCL3 (gene 6348); assay: BSK_IMphg_MIP1a: BioMAP Diversity Plus: IMphg Assay for Macrophage Inflammatory Protein-1 Alpha (MIP1a) Biomarker Activity (AID 2284255); settings: primary human endothelial cells with macrophages
# Procedure, shortened: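 MIP-1a protein levels were quantified by ELISA after 24 h treatment of human endothelial cell–macrophage co-cultures, compared with DMSO. Parallel cultures were fixed with TCA and stained with 0.1% SRB to gauge overt cytotoxicity.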
# [16] = CCTE_Mundy_HCI_Cortical_NOG_NeuronCount: CCTE's Neurite Outgrowth Assay in rat cortical cells for Neuron Count, Mundy Lab (AID 2284236; active means hit-call score of the fitted dose curve at least 0.9, where 1 is the maximum;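 further: neurons counted by imaging betaIII-tubulin and Hoechst stained cortical cells; cells exposed to compound for about 48 hours before fixation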)
# Procedure, shortened: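 Read-out: neuron number by high-content imaging of betaIII-tubulin (Alexa Fluor-488) and Hoechst-labelled rat primary cortical cells.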
# [17] = CCTE_Mundy_HCI_Cortical_NOG_BPCount: CCTE's Neurite Outgrowth Assay in rat cortical cells for Branch Point Count, Mundy Lab (AID 2284237);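 on AC50: branch points counted about two days after chemical exposure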
# Procedure, shortened: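 Measured 50.33 h after dosing, this morphology endpoint uses rat primary cortical cultures labelled for betaIII-tubulin. Branch points are quantified by high-content imaging, with DMSO as negative control and baseline.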
# [18] = CCTE_Mundy_HCI_hNP1_Casp3_7: CCTE's Caspase-Glo 3/7 Assay in human neuroprogenitor cells for Apoptosis, Mundy Lab (AID 2284240)
# Procedure, shortened: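 Luminescent caspase-3/7 readout, 26.5 h post-dose, in human neural progenitor cells from WA09 embryonic stem cells. Cells grew 40–44 h at 37 °C, 5% CO2 before chemical addition. Activity analysed as signal increase over DMSO baseline.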
# [19] = CCTE_Mundy_HCI_hNP1_CellTiter: CCTE's Cell Titer-Glo 2 Assay in human neuroprogenitor cells for Viability, Mundy Lab (AID 2284241; active means hit-call score of the fitted dose curve at least 0.9, where 1 is the maximum;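 on AC50: a hit is a drop in ATP luminescence versus DMSO meaning reduced viability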)
# Procedure, shortened: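 Viability read as luminescent ATP content (CellTiter-Glo, 30 min room temperature) twenty-four hours after dosing, relative to DMSO. Cells: WA09-derived hNP1 neuroprogenitors on poly-L-ornithine/laminin, plated 40 to 44 hours before chemical.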
# [20] = CCTE_Mundy_HCI_Cortical_Synap_Neur_Matur_NeuronCount: CCTE's Synaptogenesis and Neurite Maturation Assay in rat cortical cells for Neuron Count, Mundy Lab (AID 2284242; active means hit-call score of the fitted dose curve at least 0.9, where 1 is the maximum;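 on AC50: hits reduce neuron count versus DMSO baseline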)
# Procedure, shortened: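 Measured at DIV 12: fluorescently labelled neurons (Hoechst nuclei, MAP2) in rat primary cortical cultures, counted by high-content imaging. AraC suppressed glia from DIV 5; DMSO served as negative control.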
structure (smiles),measurement,setting,value
O=C(O)C(F)(F)C(F)(F)C(F)(F)C(F)(F)C(F)(F)F,outcome,[1],inactive
same,outcome,[2],inactive
same,outcome,[3],inactive
same,outcome,[4],inactive
same,outcome,[5],inactive
same,outcome,[6],inactive
same,outcome,[7],inactive
same,outcome,[8],inactive
same,outcome,[9],inactive
same,outcome,[10],inactive
same,outcome,[11],inactive
same,outcome,[12],inactive
same,outcome,[13],inactive
same,outcome,[14],inactive
same,outcome,[15],inactive
CO/C=C(/C(=O)OC)c1ccccc1COc1cccc(C(F)(F)F)n1,AC50,[16],2.81 µM (active)
same,AC50,[17],1.28 µM (active)
same,AC50,[18],21.7 µM (active)
same,AC50,[19],81.5 µM (active)
same,AC50,[20],0.935 µM (active)
Sc1ccccc1,outcome,[1],inactive
same,outcome,[2],inactive
same,outcome,[3],inactive
same,outcome,[4],inactive
same,outcome,[5],inactive
same,outcome,[6],inactive
same,outcome,[7],inactive
O=S(=O)(O)C(F)(F)C(F)(F)C(F)(F)C(F)(F)F,outcome,[16],inactive
same,outcome,[17],inactive
same,outcome,[1],inactive
same,outcome,[2],inactive
same,outcome,[18],inactive
same,outcome,[19],inactive
same,outcome,[3],inactive
same,outcome,[4],inactive
same,outcome,[5],inactive
same,outcome,[6],inactive
same,outcome,[7],inactive
same,outcome,[8],inactive
same,outcome,[9],inactive
same,outcome,[10],inactive
same,outcome,[11],inactive
same,outcome,[12],inactive
same,outcome,[13],inactive
same,outcome,[14],inactive
same,outcome,[15],inactive
Oc1c(Cl)c(Cl)c(Cl)c(Cl)c1Cl,AC50,[1],2.58 µM (active)
same,AC50,[2],4.07 µM (active)
same,outcome,[3],inactive
same,AC50,[4],10.3 µM (active)
same,outcome,[5],inactive
same,AC50,[6],33.5 µM (active)
same,AC50,[7],30.6 µM (active)
O=C(O)C(F)(F)C(F)(F)C(F)(F)C(F)(F)C(F)(F)C(F)(F)C(F)(F)C(F)(F)C(F)(F)F,AC50,[1],15.8 µM (active) and 18.9 µM (active)
same,AC50,[2],26.2 µM (active) and 19.1 µM (active)
same,outcome,[18],inactive
same,outcome,[19],inactive
same,outcome,[3],inactive
same,AC50,[4],45.3 µM (active) and 23.6 µM (active)
same,outcome,[5],inactive
same,AC50,[6],56.9 µM (active) and 55.4 µM (active)
same,AC50,[7],7.07 µM (active) and 7.44 µM (active)
same,AC50,[8],50.1 µM (active) and 45.2 µM (active)
same,AC50,[9],11.8 µM (active) and 14.2 µM (active)
same,outcome,[10],inactive
same,AC50,[11],19 µM (active) and 22 µM (active)
same,AC50,[12],41.7 µM (active) and 33.4 µM (active)
same,AC50,[13],46.9 µM (active) and 53.7 µM (active)
same,AC50,[14],44.9 µM (active)
same,outcome,[14],inactive
same,AC50,[15],47 µM (active) and 33.7 µM (active)
COc1ccc(O)c(C(C)(C)C)c1,outcome,[17],inactive
same,outcome,[18],inactive
same,outcome,[19],inactive
same,outcome,[20],inactive
same,outcome,[8],inactive
same,outcome,[10],inactive
same,outcome,[11],inactive
same,outcome,[12],inactive
same,outcome,[14],inactive
